CYP2C19 activ: increases human CYP2C19 enzyme activity; 96,000 tested, under 10 active; recombinant CYP2C19, luciferin-H EGE luminescence; active compounds read high; 0 = fully inhibited enzyme, 1 = untreated enzyme; activation factor at 5 µM; AID 1025; P33261;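 active means activation factor of at least 2 at 5 µM in the primary screen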;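 further: 0 = wells with 2.5 mM tranylcypromine and 1 = vehicle-only wells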
Target sequence (P33261 whole entry, looked up): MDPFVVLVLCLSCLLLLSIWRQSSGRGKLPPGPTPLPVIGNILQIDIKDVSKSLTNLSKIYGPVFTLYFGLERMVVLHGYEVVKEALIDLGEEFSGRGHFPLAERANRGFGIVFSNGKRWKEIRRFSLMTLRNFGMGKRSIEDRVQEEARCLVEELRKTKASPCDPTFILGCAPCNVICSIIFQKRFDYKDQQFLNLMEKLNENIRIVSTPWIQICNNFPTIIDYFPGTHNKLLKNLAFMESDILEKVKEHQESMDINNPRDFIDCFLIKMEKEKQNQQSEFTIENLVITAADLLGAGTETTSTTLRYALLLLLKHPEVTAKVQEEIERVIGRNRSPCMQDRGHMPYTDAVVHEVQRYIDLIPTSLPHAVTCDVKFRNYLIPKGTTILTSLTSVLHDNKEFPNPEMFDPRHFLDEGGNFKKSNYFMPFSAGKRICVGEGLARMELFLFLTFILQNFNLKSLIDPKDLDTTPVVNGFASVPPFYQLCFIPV
PostGolgi yeast: growth inhibition of a yeast mutant, post-Golgi transport screen. post-Golgi transport phenotypic cell assay. inhibition, % at 10 µM. AID 739. 98,000 compounds, 0.9% hits;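 further: yeast cells grown in 1536-well plates; yeast grown about 18 h at 30C before absorbance read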
CYP2C19 inh: human CYP2C19 inhibition; CYP2C19 Supersomes, luciferin-H EGE luminescence, 30 min; AID 778; P33261; 96,000 compounds, 21% hits; inhibition, % at 5 µM;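 active means CYP2C19 inhibition above a set limit at 5 µM in the primary screen, cut at about 50% in these data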;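 further: plate controls were negative control wells for no effect and 2.5 mM tranylcypromine positive control for full effect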
PostGolgi ctrl: inhibits growth of the yeast control strain; 98,000 compounds, 5% hits; inhibition, % at 10 µM; efflux-deficient yeast background strain, growth absorbance A615, 16 h
CYP2C9 inh: inhibitors of human CYP2C9 | P11712 | CYP2C9 Supersomes, luciferin-H conversion, luminescence | inhibition, % at 5 µM | 96,000 compounds, 20% hits;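 active means blocking of liver enzyme CYP2C9 beyond about 50% at 5 µM, limit read from the data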
CYP2C9 act: increases human cytochrome P450 2C9 activity. P11712. recombinant CYP2C9, luciferin-H conversion, luminescence; active compounds read high; factor 1 = untreated enzyme, 0 = blocked. activation factor at 5 µM. 96,000 compounds, 1.4% hits. AID 1024;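 active means activation factor of 2 or more for CYP2C9 at a 5 µM dose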;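 further: 0 = sulfaphenazole-blocked wells and 1 = vehicle-only wells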
The depositor's hits bear a star; nt = not tested or not shown. This is a sample that favours compounds with a hit; in the whole collection about 32% have one here. Unless noted, no stated cut-off is given here; in the data, active means inhibition above about 30%; inactive means the rest.

SMILES | CYP2C19 activ | PostGolgi yeast | CYP2C19 inh | PostGolgi ctrl | CYP2C9 inh | CYP2C9 act
O=C(CCCCn1c(=O)c2ccccc2n(CC(=O)Nc2cccc(F)c2)c1=O)NCc1ccco1 | 0.8 | -0.9 | 19.7 | 3.9 | 74.6* | 0.3
O=C(CN1C(=O)C2C3C=CC(C3)C2C1=O)NCc1ccc2c(c1)OCO2 (centres undefined) | 0.7 | 0.3 | 27.3 | -8.8 | 14.9 | 0.9
CCOc1cccc2cc(C(=O)N3CCc4ccccc43)c(=O)oc12 | 1.1 | 2.5 | -9.1 | 2.3 | -140.0 | 2.4*
CSc1ccccc1NC(=O)CSCc1ccc(Br)cc1 | 0.8 | 3.9 | 17.4 | 26.7 | 13.0 | 0.9
N#CCCCN1C(=O)C(O)(CC(=O)c2ccc3c(c2)OCCO3)c2ccccc21 (centres undefined) | 0.8 | -6.6 | 20.3 | -2.4 | 32.9 | 0.7
COc1ccc(NC(=O)N2CCCc3ccccc32)cc1 | 0.3 | -2.5 | 68.7* | 6.1 | 30.3 | 0.7
O=C(NC1CCN(C(=O)NCc2ccccc2)CC1)c1ccco1 | 1 | 2.0 | 4.1 | 1.2 | -1.6 | 1
CCOC(=O)C1=C(CSc2n[nH]c(N)n2)NC(=O)NC1C (centres undefined) | 1 | 18.3 | 4.3 | 24.3 | 9.8 | 0.9
Nc1nc(SCc2nc3scc(-c4cccs4)c3c(=O)[nH]2)n[nH]1 | 0.8 | 8.2 | 19.0 | 0.1 | 44.2 | 0.6
COc1ccc(CCNC(=O)CN(c2ccccc2OC)S(C)(=O)=O)cc1OC | 0.6 | -10.4 | 39.9 | 1.2 | 42.4 | 0.6
CCOC(=O)C1=C(C)N(c2ccc(C)cc2)C(=O)/C1=C\c1cccs1 | 1.1 | 8.3 | -10.1 | 9.4 | 6.9 | 0.9
C/C(=C\C(=O)O)C12CC3CC(CC(C3)C1)C2 | 1.1 | -1.5 | -5.3 | 6.0 | 10.5 | 0.9
COc1ccc(-c2nnc(-c3cccnc3)o2)cc1 | 0.8 | 2.7 | 22.3 | -0.7 | 8.7 | 0.9
COc1ccccc1N1CCN(C(=O)c2cc(C3CC3)on2)CC1 | 0.2 | 9.3 | 81.4* | 3.5 | 77.1* | 0.2
Cc1nn(Cc2c(Cl)cccc2Cl)c(Cl)c1/C=C/C(=O)OCC(=O)NCC(F)(F)F | 1.2 | -13.4 | -24.1 | 4.0 | 3.9 | 1
Oc1ccc(/C=N/Nc2cc(N3CCCC3)nc(N3CCCC3)n2)cc1 | 0.8 | 17.3 | 16.7 | 30.8* | -49.6 | 1.5
CCOC(=O)c1cnc(SC)nc1Oc1cccc(NS(=O)(=O)c2ccc(C)cc2)c1 | 0.8 | -1.3 | 18.5 | 2.8 | 80.9* | 0.2
c1coc(CNc2c3c(nc4ncnn24)CCCC3)c1 | 0.9 | 6.9 | 9.8 | -2.6 | 12.8 | 0.9
CCn1cc(C(=O)O)c(=O)c2cc(Br)ccc21 | 1.1 | 6.3 | -7.7 | 14.3 | -20.6 | 1.2
CCn1cnc2sc(C(=O)O)c(C)c2c1=O | 1.2 | -8.5 | -15.5 | 1.5 | -22.4 | 1.2
c1ccc(-n2c(-c3ccncc3)nnc2-c2ccco2)cc1 | 0.2 | -6.1 | 79.6* | -7.2 | 49.8 | 0.5
O=C(COc1ccccc1)Nc1cccc(-c2nnc(-c3ccccc3)o2)c1 | 0.6 | nt | 35.2 | nt | 52.8* | 0.5
COc1cc(C)nc(NCc2ccccc2)n1 | 0.4 | 17.7 | 61.3* | 14.8 | 44.1 | 0.6
CCOc1ccccc1-n1nnnc1SCC(=O)Nc1cc2oc3ccccc3c2cc1OC | 1 | -9.0 | -3.6 | 9.8 | 50.8* | 0.5
COc1ccc(O)c(/C=N/c2sc(C)c(C)c2C#N)c1 | 0.9 | 8.8 | 14.7 | 8.4 | -1.6 | 1
SMILES | CYP2C19 activ | PostGolgi yeast | CYP2C19 inh | PostGolgi ctrl | CYP2C9 inh | CYP2C9 act
CCCc1cc(C(=O)NCc2cccs2)no1 | 0.3 | -9.3 | 74.1* | -0.5 | 32.5 | 0.7
CC(C)OP(C)(=O)CN1CCN(CP(C)(=O)OC(C)C)CC1 (centres undefined) | 1 | -2.8 | -0.8 | 9.5 | 7.8 | 0.9
CC(C)Oc1cccc(-c2cc(C(=O)N3CCN(S(C)(=O)=O)CC3)c3ccccc3n2)c1 | 1.1 | 0.6 | -5.2 | 2.2 | 11.7 | 0.9
COc1ccc(OC)c(S(=O)(=O)Nc2cccc(C(C)=O)c2)c1 | 0 | -1.1 | 98.2* | 4.6 | 66.2* | 0.3
O=S(=O)(CCc1nnc(-c2ccccc2)o1)c1ccc2ccccc2c1 | 0.9 | 12.9 | 13.2 | 7.8 | -0.6 | 1
CCC(=O)Nc1sc2c(c1C#N)CC(C)(CC)OC2 (centres undefined) | 0.5 | 2.0 | 51.3* | 10.4 | 8.4 | 0.9
CCOC(=O)c1nnn(CC(=O)Nc2cc(F)ccc2F)c1C(=O)OCC | 0.3 | 1.6 | 68.2* | 5.5 | 43.6 | 0.6
COc1ccc(OC)c(S(=O)(=O)Nc2cnc3ccccc3c2)c1 | 0.3 | 9.7 | 73.0* | 2.9 | 24.3 | 0.8
O=C(CSc1nnc2sc3ccccc3n12)c1ccco1 | 0.5 | -2.8 | 51.2* | 24.8 | -78.1 | 1.8
CC1CCCN(CC(=O)Nc2ccc(S(=O)(=O)NC3CCCCC3)cc2)C1 (centres undefined) | 0.2 | -3.2 | 78.3* | 1.4 | 52.1* | 0.5
CCC(C)(C(=O)NC1CCCC1)N(C(=O)c1ccccn1)c1ccc(C)cc1 (centres undefined) | 0.7 | 3.3 | 25.9 | -0.9 | 49.6 | 0.5
CC1(C(=O)NC2CCCC2)CCC(=O)N1Cc1ccccc1Cl (centres undefined) | 0.9 | -0.5 | 14.1 | 11.3 | -125.0 | 2.3*
Cc1ccc(-n2ncc(C(=O)NCc3ccc4c(c3)OCO4)c2NC(=O)c2ccco2)cc1C | 0.4 | 2.6 | 64.3* | -3.6 | 86.6* | 0.1
O=C(c1ccc(Cn2c(=O)[nH]c3ccccc3c2=O)cc1)N1CCN(c2ccc(F)cc2)CC1 | 0.1 | 0.9 | 88.5* | -1.9 | 62.4* | 0.4
Cc1ccc(-c2noc(-c3ccccc3Br)n2)cc1 | 1.1 | 16.8 | -7.0 | 0.8 | -26.8 | 1.3
COc1ccc(/C=N/NC(=O)c2cc(-c3ccccc3OC)nc3ccccc23)cc1COC(C)=O | 0.6 | 0.5 | 44.3 | 5.2 | 71.6* | 0.3
O=C1SC(c2ccccc2)=C/C1=C\N1CCCCC1 | 0.4 | -10.4 | 57.2* | 28.1 | 41.4 | 0.6
COc1ccc2c(c1)Sc1ccccc1N2CCN(C)C | 0.4 | 0.4 | 57.1* | -3.4 | 25.3 | 0.7
CCOC(=O)c1ccccc1NC(=O)c1cccc2c1C(=O)N(C1CCN(C(=O)OCC)CC1)C2 | 0.6 | -12.2 | 43.3 | 5.9 | 96.5* | 0
CC(C)c1cc(CN2CCN(CCC#N)CC2)cc(C(C)C)c1O | 1.1 | -1.8 | -12.1 | 9.3 | -21.3 | 1.2
Fc1ccc(N2CCN(c3nc(-c4ccco4)cc(C(F)(F)F)n3)CC2)cc1 | 0.5 | 1.4 | 53.5* | 3.6 | 48.7 | 0.5

Screening results as filed in PubChem.
